# Bioassay records: PubChem BioAssay, several laboratories
# Most compounds without a hit are left out; they make up all but 1.5% or so of the library.
# GLD-1 RNA inh – GLD-1-TGE RNA interaction inhibition (C. elegans) | purified GLD-1 + fluorescein TGE RNA, fluorescence polarization | inhibition, % at 5.96 µM | 320,000 compounds, 0.44% hits | AID 2280;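 active means percent inhibition above a per-plate cutoff, the plate mean of test compounds plus 3 SD, cut at about 30% in these data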;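 further: 0% = DMSO wells with GLD-1 and probe and 100% = wells lacking GLD-1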
# EBV gp42 block – inhibitors of Epstein-Barr virus glycoprotein 42. AID 1085. inhibition, % (tested at 21.74 µM). Fluorescence polarization binding assay, mP read-out. 220,000 compounds, 0.42% hits; in the data active means inhibition above about 50%
# Target sequence (Q1HVG2 whole entry, looked up): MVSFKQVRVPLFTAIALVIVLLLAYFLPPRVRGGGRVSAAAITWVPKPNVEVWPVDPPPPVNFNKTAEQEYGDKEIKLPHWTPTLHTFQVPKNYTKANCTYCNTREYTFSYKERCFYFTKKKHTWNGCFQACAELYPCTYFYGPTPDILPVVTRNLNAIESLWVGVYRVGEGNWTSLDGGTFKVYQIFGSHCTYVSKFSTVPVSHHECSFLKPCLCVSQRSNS
# eLon inh – E. coli protease La inhibition | P0A9M0 | purified E. coli Lon protease, fluorescence polarization | inhibition, % at 7.94 µM | 360,000 compounds, 0.42% hits; in the data active means inhibition above about 13%, passing the limit was not always enough;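 further: 0% = enzyme with probe and DMSO and 100% = no enzyme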
# Bcl-xL primary – Bcl-xL (human) inhibition. inhibition, % at 10.9 µM. Q07817. 320,000 compounds, 0.7% hits. GST-Bcl-xL / FITC-Bim BH3 peptide fluorescence polarization;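 active means inhibition above the mean of all tested compounds plus 3 SD, cutoff set per campaign, cut at about 30% in these data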;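 further: 0% = DMSO wells and 100% = unlabeled Bim-BH3 peptide competitor; inhibitors lower millipolarization by displacing the labeled peptide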
# MEX-5 binding – C. elegans MEX-5 TCR-2 RNA binding activity. Q9XUB2. MEX-5/FITC-TCR2 RNA binding, fluorescence polarization; stronger effect = lower value. activity score (negative = inhibition of binding), % at 10 µM. 300,000 compounds, 0.38% hits. AID 1832;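 active means inhibition past about -25% in most replicates, and total fluorescence under double the plate's negative control median, limit read from the data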;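 further: 0% = DMSO and -100% = 5 µM competing unlabeled TCR2 RNA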
# Target sequence (Q9XUB2 whole entry, looked up): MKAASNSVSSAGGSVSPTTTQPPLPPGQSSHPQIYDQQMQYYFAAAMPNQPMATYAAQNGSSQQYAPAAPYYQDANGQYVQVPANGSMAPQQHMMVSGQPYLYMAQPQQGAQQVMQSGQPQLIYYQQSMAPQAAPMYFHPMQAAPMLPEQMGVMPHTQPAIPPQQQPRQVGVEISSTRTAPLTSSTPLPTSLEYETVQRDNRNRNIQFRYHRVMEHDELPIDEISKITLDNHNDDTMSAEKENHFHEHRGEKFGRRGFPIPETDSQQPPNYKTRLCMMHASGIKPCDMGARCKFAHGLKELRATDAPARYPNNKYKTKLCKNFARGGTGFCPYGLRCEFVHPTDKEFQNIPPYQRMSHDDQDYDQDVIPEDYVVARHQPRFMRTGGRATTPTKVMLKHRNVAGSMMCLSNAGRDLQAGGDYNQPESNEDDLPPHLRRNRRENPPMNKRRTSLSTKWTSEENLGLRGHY
# MCL1-BIM inh – inhibitors of human MCL1 binding to BIM-BH3 peptide. Q07820. GST-MCL1 / FITC-Bim-BH3 fluorescence polarization. inhibition, % at 10.9 µM. 320,000 compounds, 0.68% hits;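 active means inhibition above the mean inhibition of all tested compounds plus 3 SD, set per campaign, cut at about 40% in these data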;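 further: 0% = DMSO wells and 100% = unlabeled Bim-BH3 peptide control; higher means more loss of mP so more displacement of Bim peptide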
# eLon confirm – confirmation of E. coli Lon protease inhibitors; shares compounds with eLon inh; purified E. coli Lon, fluorescence polarization; inhibition, % at 7.94 µM; 1,400 compounds, 31% hits; AID 602230; in the data active means inhibition above about 16%;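 further: 0% = enzyme with probe and DMSO and 100% = no enzyme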
# * marks the source's active call; other numbers are inactive results; ? = inconclusive; / = not tested or not shown; + = active, no number.
SMILES,GLD-1 RNA inh,EBV gp42 block,eLon inh,Bcl-xL primary,MEX-5 binding,MCL1-BIM inh,eLon confirm
O=C1NC(=O)C2(N1)C(=O)c1cccc3cccc2c13 (centres undefined),/,/,+,/,/,/,+
COC(=O)c1coc(-c2ccc(C)cc2)c1C(=O)OC,-0.9,-3.2,-7.9,4.3,-3.4,4.3,/
Cn1c(SCC(=O)NCC2CCCO2)nc2c(c1=O)SCC2 (centres undefined),-1.2,/,52.0*,-0.9,-0.1,-2.9,0.7
N#CC(CCc1ccc([N+](=O)[O-])cc1)(CCc1ccc([N+](=O)[O-])cc1)C(N)=O,/,/,51.5*,/,/,/,30.9*
COc1ccc2c3c(cccc13)C(=O)CC2,/,/,+,/,?,/,+
CC(=O)Nc1ccc(Oc2nc(-c3ccccn3)nc3ccccc23)cc1,0.3,-0.7,4.8,2.0,-4.2,1.2,/
O=C(c1ccco1)N1CCN(Cc2nc3ccccc3[nH]2)CC1,1.9,/,1.3,/,/,/,/
N#C/C(=C(/O)c1cccs1)c1nc2ccccc2[nH]1,4.5,5.6,16.1*,2.7,-0.7,2.5,-8.0
CCOc1ccc(NC(=O)CSC2=NCCN2)cc1,5.7,-2.2,44.9*,5.1,1.2,11.7,4.4
CC(OC(=O)c1ccc(CN2CCCC2=O)cc1)C(=O)Nc1ccc(Cl)cc1 (centres undefined),4.0,/,24.4*,1.6,/,4.5,59.9*
CCC(Oc1ccccc1)C(=O)Nc1cc(C)on1 (centres undefined),-3.0,-5.1,9.1,1.2,2.7,5.8,/
COc1ccc(OCCN2CCC(C(=O)NC(c3ccc(F)cc3)c3ccc4ccccc4n3)CC2)cc1 (centres undefined),/,/,24.4*,/,/,/,-15.6
CC1CCCC(C)N1CCOc1cc(N)ccc1C#N (centres undefined),/,/,4.0,/,/,/,/
COc1ccccc1N(CC(=O)NCc1ccccn1)S(C)(=O)=O,0.1,7.9,-8.2,3.2,-1.7,-3.6,/
O=[N+]([O-])c1ccc(N2CCOCC2)c(S(=O)(=O)N2CCOCC2)c1,-6.1,8.5,2.5,1.4,-0.1,6.5,/
COc1ccccc1N(CC(=O)NC1CCCC1)C(=O)CCC(=O)Nc1ccccn1,9.2,/,18.1*,4.2,4.4,-1.1,-18.2
COc1cc(=O)[nH]c(SCC(=O)Nc2nc3c(s2)CCCC3)n1,4.5,/,3.4,6.2,1.5,6.2,/
CC(c1cccnc1)N(CCN(C)C)C(=O)Nc1ccc(Cl)cc1 (centres undefined),-0.7,-16.8,14.6*,-0.3,0.2,1.9,-2.0
CCCc1ccc(/C=C2\C(=O)c3ccccc3C(O)=C2C(=O)OCC)cc1,18.2,17.3,/,15.1,1.7,27.5,/
CC(=O)n1nc(-c2ccc(C)cc2)nc1NCc1ccc(F)cc1,/,11.8,18.2*,/,0.4,/,1.6
Cn1c(=O)c(NC2CCCCC2)c2c3c(cccc31)C(=O)c1ccccc1-2,/,139.3*,117.9*,/,/,/,-98.6
C=CCNC(=S)NNC(=O)CSc1nc2ccccc2s1,-3.6,6.4,-12.3,0.9,-0.5,6.5,/
O=C(COc1ccc(Cl)cc1Cl)NN=C1CCCCC1,3.4,13.7,-1.8,-3.6,-2.6,3.6,/
COc1cc([N+](=O)[O-])c2ncsc2c1,2.1,-11.0,-15.2,3.0,-1.3,-2.2,/
N#Cc1cccc(NC(=O)CSc2sc3c(O)cc(=O)[nH]c3c2C#N)c1,0.2,/,2.6,1.4,-0.6,-4.3,/
SMILES,GLD-1 RNA inh,EBV gp42 block,eLon inh,Bcl-xL primary,MEX-5 binding,MCL1-BIM inh,eLon confirm
COc1ccc(C(=O)Nc2ccc(OCC(=O)N3CCOCC3)cc2)c(OC)c1OC,9.1,/,-4.5,6.1,-3.5,2.8,/
COc1cc2c(cc1NC(=O)c1cc(-c3ccccn3)nc3ccccc13)oc1ccccc12,-2.8,-15.2,1.3,6.7,-0.1,11.8,/
CSc1ccccc1OCc1cc(C(=O)NCCn2ccnc2C)no1,1.0,/,-7.0,0.4,0.7,-6.3,/
O=c1c(-c2ccccc2)n[nH]c2ccccc12,3.0,2.3,-6.0,4.9,-2.5,-5.7,/
O=C(c1ccccc1Cl)N(Cc1ccc(Cl)c(Cl)c1)N1C(=O)CCCC1=O,0.5,12.0,17.8*,2.3,-1.1,8.4,5.1
COc1cc(C)c2c(c1C=O)Oc1c(c(C)c(O)c3c1C(O)OC3=O)OC2=O (centres undefined),3.4,-14.5,56.8*,6.3,-2.0,11.0,16.0*
CCCCCn1c(N)c(C#N)c2nc3ccccc3nc21,2.5,7.9,-1.9,2.3,4.9,0.1,/
COc1ccc(-c2ccc(C(=O)N3CCOCC3)c3occc23)c(C)c1,/,/,22.8*,/,/,/,-0.5
CC(=O)Nc1ccc(NC2=CC(=O)c3ccccc3C2=O)cc1,1.2,/,2.3,10.8,-0.7,2.0,/
COc1ccc(OC)c(NC(=O)CSc2nncc3ccc(OC)c(OC)c23)c1,9.6,-0.7,50.4*,0.9,-6.0,3.8,0.9
COc1ccc(Cl)cc1S(=O)(=O)n1ccnc1C(C)C,-0.1,-0.7,16.9*,4.9,1.6,-1.0,2.4
COc1ccc2[nH]cc(CCNC(=O)CC[C@H]3O[C@@H](n4cc(C)c(=O)[nH]c4=O)C[C@@H]3O)c2c1,/,/,13.2*,/,/,/,0.5
COc1cc(OC)cc(C(=O)N[C@H](C(=O)OCn2nnc3ccccc3c2=O)C(C)C)c1,-1.8,-6.7,15.8*,2.7,2.3,0.8,-7.7
NNC(=O)CNC(=O)C12CC3CC(CC(C3)C1)C2,2.5,-6.0,16.6*,-2.3,-0.2,0.3,-6.7
CCOC(=O)COc1nc2c(c(-c3ccco3)c1C#N)CCc1ccccc1-2,7.9,-3.0,-3.6,-2.8,0.6,3.4,/
Cc1ccccc1C(=O)N1CCN(c2ccc(N3CCOCC3)nn2)CC1,3.5,/,22.7*,0.0,-1.9,-6.9,6.2
CCC(=O)N(CCc1ccc(OC)c(OC)c1)Cc1cc2ccc(C)cc2n2nnnc12,-0.1,-10.8,15.7*,0.2,-0.5,3.8,10.0
N#Cc1c(N2CCCC2)nc(N)c2c(N)nc(N3CCCC3)cc12,16.4,-6.1,50.9*,13.6,-1.5,2.5,-0.1
COc1ccc(-c2nnc(SCC(=O)N3CCOCC3)o2)cc1OC,6.9,-9.3,13.8*,-5.7,2.2,-1.1,1.9
O=c1c(/C=C(\O)c2ccc(F)cc2)nc2ccccc2n1-c1ccccc1,-16.7,14.4,+,2.7,?,-12.5,-205.1
Cc1onc(C(=O)NC2CCCCC2)c1[N+](=O)[O-],-0.3,/,2.4,2.9,-1.9,0.1,/
Cc1ccc(S(=O)(=O)N(C)c2ccc(OCC(=O)NCC3(N(C)C)CCCCC3)cc2)cc1,-7.9,/,-13.5,4.1,-0.2,6.6,/
Cc1cc(C)n2[nH]c(=O)c(N=Nc3ccccc3)c2n1,-6.4,-9.2,5.8,5.5,-5.9,9.6,/
